The results in this text go back to PubChem BioAssay (EPA / NIEHS).

As a reminder, the AC50 is the concentration giving half of the maximal activity seen.

The structures appear in SMILES notation. Records with an inconclusive call do not appear. Active and inactive are the calls of the source. Rule for the calls: active = hit-call score of the fitted dose curve at least 0.9, where 1 is the maximum; inconclusive = response in the unintended direction; inactive = score below 0.9.

Chain of Estrogen receptor (Homo sapiens) (P03372 whole entry, looked up, the tested form may be a part): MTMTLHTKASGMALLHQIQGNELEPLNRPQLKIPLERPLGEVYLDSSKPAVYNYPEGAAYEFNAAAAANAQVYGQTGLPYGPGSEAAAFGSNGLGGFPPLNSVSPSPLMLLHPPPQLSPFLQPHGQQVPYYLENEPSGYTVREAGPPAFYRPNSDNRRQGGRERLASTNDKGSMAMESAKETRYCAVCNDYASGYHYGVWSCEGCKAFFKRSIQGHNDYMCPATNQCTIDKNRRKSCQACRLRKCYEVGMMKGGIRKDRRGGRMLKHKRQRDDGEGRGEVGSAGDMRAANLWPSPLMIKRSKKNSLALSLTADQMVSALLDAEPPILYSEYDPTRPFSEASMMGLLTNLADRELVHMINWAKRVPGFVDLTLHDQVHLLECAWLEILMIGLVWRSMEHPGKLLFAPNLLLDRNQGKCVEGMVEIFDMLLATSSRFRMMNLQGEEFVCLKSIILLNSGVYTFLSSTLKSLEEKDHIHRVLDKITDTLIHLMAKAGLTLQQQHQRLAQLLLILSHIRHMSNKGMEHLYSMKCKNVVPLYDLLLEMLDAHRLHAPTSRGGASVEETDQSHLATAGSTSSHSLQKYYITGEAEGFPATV

For this assay, the target named is Estrogen receptor (Homo sapiens) (UniProt P03372). Description: OT_ER_ERaERa_0480: Odyssey Thera (OT) 8-hour HEK293T Protein-Complementation Assay for Estrogen Receptor-alpha/-alpha Homodimer (AID 2283351).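 Note: rise in fluorescence from reassembled reporter fragments on ERα LBD homodimer in nucleus or whole cell.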 How it is done:
OT_ER_ERaERa_0480 is a cell-based assay that uses HEK293T, a human kidney cell line, with measurements taken at 8 hours after chemical dosing in a 384-well plate.OT_ER_ERaERa_0480 is one of one assay component(s) measured or calculated from the OT_ER_ERaERa_0480 assay. It is designed to make measurements of protein fragment complementation, a form of binding reporter, as detected with fluorescence intensity signals by Protein-fragment Complementation technology.Data from the assay component OT_ER_ERaERa_0480 was analyzed into 1 assay endpoint. This assay endpoint, OT_ER_ERaERa_0480, was analyzed in the positive analysis fitting direction relative to DMSO as the negative control and baseline of activity. Using a type of binding reporter, measures of receptor for gain-of-signal activity can be used to understand the binding at the pathway-level as they relate to the gene ESR1. Furthermore, this assay endpoint can be referred to as a primary readout, because the performed assay has only produced 1 assay endpoint. To generalize the intended target to other relatable targets, this assay endpoint is annotated to the nuclear receptor intended target family, where the subfamily is steroidal.
Protein-fragment complementation assay, or PCA, is a method for the identification and quantification of protein-protein interactions. In the PCA, the proteins of interest ("bait" and "prey") are each covalently linked to fragments of a third protein (e.g. DHFR, which acts as a "reporter"). Interaction between the bait and the prey proteins brings the fragments of the reporter protein in close proximity to allow them to form a functional reporter protein whose activity can be measured. The OT ER alpha / ER alpha assay is a homodimer PCA of the ligand binding domain (amino acids 310-547) of human ER alpha stably expressed in HEK293T cells. […] Fluorescent signal in the basal state of the assay is very low and is primarily punctuate and cytoplasmic. Modulation of this assay is quantified as an increase in mean fluorescence intensity in the nucleus (for agonists) or in the nucleus and cytoplasm (antagonists) relative to vehicle controls, and can be quantified on a high content imaging device or a laser scanning cytometer. The latter instrument is favored for this assay because of the rapid mode of data acquisition, the ability to acquire data from the entire cell population in a well (as opposed to a fraction of the well on the high content devices) and the larger dynamic range typically achieved with this instrument. To assess sensitivity of the ER alpha/ER alpha LBD assay to ligand, cells were treated with the ER agonist 17 beta-estradiol (E2) in 10-point concentration- response format for 8 hours and monitored response on a laser scanning plate cytometer (Acumen eX3; TTP Lab Tech).
As for `CCCCOC(=O)[C@H](C)O`, the result was inactive.

As to `O=C(c1ccccc1)c1ccc(O)cc1O`, the concentration at half-maximal activity (AC50) is 22.7 µM (active).

Regarding `Cc1ccc(O)c(-n2nc3ccccc3n2)c1`, the outcome was inactive.

With `CCOC(=O)C1CC(=O)C(=C(O)C2CC2)C(=O)C1` (stereo unspecified), the molecule was classed as inactive.

Consider `CCN=c1cc2oc3cc(NCC)c(C)cc3c(-c3ccccc3C(=O)OCC)c-2cc1C`, for which the concentration at half-maximal activity (AC50) was 12.2 µM (active).

Regarding `CCCCCCCC/C=C\CCCCCCCC(=O)OCC(O)CO` (stereo unspecified), the molecule was classed as inactive.

Turning to `O=C1C=CC(=O)N1c1ccccc1`, the call was inactive.

Consider `CCN=C1C=CC(=C(c2ccc(N(CC)CC)cc2)c2ccc(N(CC)CC)cc2)c2ccccc21`, for which the call was inactive.

For `CCCCC(CC)COC(=O)c1ccc(N(C)C)cc1` (stereo unspecified), the molecule was called inactive.

For `Cc1ccc([N+](=O)[O-])c(C)c1`, the outcome was inactive.

Turning to `CC(C)(C)c1cc(Cc2cc(C(C)(C)C)c(O)c(C(C)(C)C)c2)cc(C(C)(C)C)c1O`, the result was inactive.

On to `CCCCOC(=O)C(C)O` (stereo unspecified), for which the outcome was inactive.

For the molecule `COCCOCCC[Si](C)(O[Si](C)(C)C)O[Si](C)(C)C`, the molecule was called inactive.

In the case of `N#Cc1ccccc1O`, the molecule was called inactive.

Turning to `CCCCCCCCCc1ccc(OCCO)cc1`, the call was inactive.

Consider `CCCCCCCCn1sc(Cl)c(Cl)c1=O`, for which the molecule was called inactive.

On to `CC(C)OC=O`, for which the outcome was inactive.

For the molecule `CCC(Cc1c(I)cc(I)c(N)c1I)C(=O)O` (stereo unspecified), the concentration at half-maximal activity (AC50) is 66.3 µM (active).

On to `CC(C)Nc1ccc(NC(C)C)c2c1C(=O)c1ccccc1C2=O`, for which the outcome was inactive.

Consider `CCc1cc(Cc2cc(CC)c(N)c(CC)c2)cc(CC)c1N`, for which the molecule was called inactive.

Consider `CCOC(OCC)OCC`, for which the molecule was classed as inactive.

As to `OCC1CCCO1` (stereo unspecified), the molecule was classed as inactive.

`CC(=O)CCC(C)C`: the outcome was inactive.

Turning to `CCCCCCCCCCCCC[N+](C)(C)Cc1ccccc1`, the call was inactive.

Take `F[Si-2](F)(F)(F)(F)F`: the call was inactive.

`CCCCCCCCCCCCCC[P+](CCCC)(CCCC)CCCC`: the molecule was called inactive.
